# Test results: PubChem BioAssay (NCI)
# Several values for one entry are separate records, joined by “and”; a condition that tells them apart may be missing. Identical values can stand only once. Compounds without any hit were thinned out: in the full panel of roughly 83,000, 20% have a hit.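 A percent growth of 40 corresponds to 60% growth inhibition; 0 means no net growth; -100 means all cells died. Active threshold: below 10.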 Activity calls are given as the source filed them.
# Tested on: OVCAR-3 ovarian
# Test: NCI-60 one-dose screen, 48 h (100 = growth as untreated, 0 = no growth, -100 = all killed)
# Conditions: 10 µM
# Procedure: Growth inhibition of the OVCAR-3 human tumor cell line is measured as a screen for anti-cancer activity. Cells are grown in 96 well plates and exposed to the test compound for 48 hours. Compounds are tested at a single concentration, which is 10^-5 M for most compounds. The reported endpoint is percent growth (GI% or GIPRCNT), where numbers from 0 - 100% represent growth inhibition, and numbers from -100% - 0 represent cell death. For example, a value of 40 represents 60% growth inhibition. A value of 0 means no net growth occurred over the course of the experiment. A value of -40 indicates 40% of cells at the beginning of the experiment died by the end of the experiment. A value of -100 means all cells are dead at the end of the experiment.
# NCI-60 Human Tumor Cell Lines Screen was performed using the standard one-dose NCI protocol, which is described in more detail at https://dtp.cancer.gov/discovery_development/nci-60/default.htm.
# Compounds with GIPRCNT values below 10 were considered active. Activity score was based on GIPRCNT using the following formula: […]
# Score is 0 for GIPRCNT values of 100 or above, 50 for GIPRCNT values of 0, and 100 for GIPRCNT values of -100.
row,SMILES,growth
1,O=C(Nc1c(Cl)cccc1Cl)Oc1cccc2cccnc12,14% (inactive)
2,O=C(O)c1c(Cl)c(Cl)c(Cl)c(Cl)c1-c1c2cc(I)c(=O)c(I)c-2oc2c(I)c(O)c(I)cc12,97.1% (inactive) and 72% (inactive) and 111% (inactive)
3,COc1ccc(-c2cscc2N)cc1,112% (inactive)

# Same assay, conditions: 10 µM unless noted
row,SMILES,growth
1,N#CSCc1ccc(Cl)c(CSC#N)c1,46.3% (inactive)
2,CC1(C)CC([P+](c2ccccc2)(c2ccccc2)c2ccccc2)=NN1,23.7% (inactive)
3,CC1OC2CC(=O)OC2C2=C1C(=O)c1c(O)cccc1C2=O (stereo not given),-97.9% (active)
4,CCC(CCCN(CC)CCc1ccccc1)OC(=O)c1cc(OC)c(OC)c(OC)c1 (stereo not given),92.2% (inactive)
5,Cc1cc(N)c2ccccc2[n+]1CCCCCCCCCC[n+]1c(C)cc(N)c2ccccc21,-16.7% (active) and 15% (inactive)
6,O=C(Oc1cccc2cccnc12)c1ccccc1,7.19% (active) and 115% (inactive)
7,O=C(Nc1ccc(F)cc1)ON=C1CCCCC1,108% [100 µM] (inactive)
8,C=CCOc1ccc(N=NC(C#N)C#N)cc1,39.7% (inactive)
9,Oc1c(Cl)cc(Cl)c2cccnc12,68% (inactive) and 15.3% (inactive)
10,CC(=O)Nc1cccc2cc(O)ccc12,111% (inactive) and 105% (inactive) and 108% (inactive)
11,O=C1N[C@H]2[C@H](CS[C@H]2CCCCC(=O)N(CCP(c2ccccc2)c2ccccc2)CCP(c2ccccc2)c2ccccc2)N1,0.222% (active)
12,CC1OC(OC2C(OC3CCC4(C)C(CCC5(C)C4CC=C4C6CC(C)(C)CCC6(CO)C(O)CC45C)C3(C)C)OC(C(=O)O)C(OC3OC(COC4OC(CO)C(O)C(O)C4O)C(O)C(O)C3O)C2O)C(O)C(O)C1O (stereo not given),-50.7% (active)
13,O=C1c2cccnc2-c2nccc3c2c1nc1cc(Br)ccc13,-83.1% (active) and -95.4% (active)
14,Cc1ccc(N=C=C(c2ccccc2)c2ccccc2)cc1,118% (inactive)
15,C1=C(c2ccccc2)C(c2ccc(OCCN3CCCCC3)cc2)Oc2ccccc21 (stereo not given),65.6% (inactive)
16,CC(C)c1ccc2nc3ccc(C(=O)NCCN4CCN(c5ccccc5)CC4)cn3c(=O)c2c1,77.5% (inactive)
17,O=C(O)c1ccc2c3c(ncnc13)-c1ccccc1C2=O,83.4% (inactive)

row,SMILES,growth
1,Cn1c2ccccc2c2nnc(N/N=C/c3ccccn3)nc21,23.5% (inactive)
2,O=C(/C=C/c1cccc(Cl)c1)c1ccccc1,84.9% (inactive) and 80.5% (inactive)
3,CNc1ccc2c(c1)c1ccccc1n2C,102% (inactive)
4,CCCCCCCCCCCCCCCCOP(=O)([O-])OCC[N+](C)(C)C,33.4% (inactive)
5,CCOC(=O)c1c(C)[nH]c(CO)c1C,103% (inactive)
6,Cn1c2c(c3ccccc31)CCN1C[C@@H]3CCCC[C@H]3C[C@@H]21,-74.3% (active)
7,Cc1ccnc2c1ccc1c(C)ccnc12,24.9% (inactive)
8,N#CSCc1ccc(CSC#N)c(Cl)c1,77.9% (inactive)
9,NC(=O)/C=C/C(=O)c1c(Cl)cccc1Cl,-81.3% (active)
10,O=C1c2ccccc2C(=O)N1c1ccccc1,108% (inactive)
11,CCCCCC(CCCCC)C(=O)O,118% (inactive)
12,Nc1nc(N)c2nc(CNc3ccc(C(=O)NC(CCC(=O)O)C(=O)O)cc3)cnc2n1 (stereo not given),37.6% (inactive) and 39.8% (inactive)
13,Cc1c2ccccc2c(C)c2c1ccc1ccccc12,105% (inactive)
14,OC(CNc1ccnc2cc(Cl)ccc12)CNc1ccnc2cc(Cl)ccc12,43.6% (inactive)
15,N#CSCC(=O)c1ccc(Cl)cc1,-25.3% (active)
16,O=C1NC(=O)/C(=C/C=C/c2ccccc2)S1,58.3% (inactive)
17,NC(=S)N/N=C/c1ccc(Cl)s1,105% (inactive)

# Same assay, conditions: 100 µM
row,SMILES,growth
1,O=C(Nc1c(Cl)cccc1Cl)Oc1cccc2cccnc12,4.16% (active)
2,O=C(O)c1c(Cl)c(Cl)c(Cl)c(Cl)c1-c1c2cc(I)c(=O)c(I)c-2oc2c(I)c(O)c(I)cc12,-26.1% (active)
3,COc1ccc(-c2cscc2N)cc1,40.9% (inactive)
